The supplement of paper PMC7156485
± gives the standard deviation of the averaged measurements.

Columns and labels:
Settings in all cases: concentration: 10 µM; 24 h
[1] = system: HCC1569; assay: cell number relative to DMSO (% of DMSO); higher = more cells (less growth inhibition / toxicity)
Summary of the method: (§1)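 Cells were seeded at 800 per well in 384-well plates with RPMI containing 10% FBS; both HCC1569 and TDF lines were used. Compounds were added at 10 µM for 24 h at 37 °C, in triplicate, before fixation in 3.7% formaldehyde and staining with a rabbit anti-H1.0 antibody, an AlexaFluor 647 secondary and DAPI. H1.0 nuclear intensity or cell number is reported as percent of the plate control using the median of replicates, and HCC1569 values were smoothed for positional effects.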

[2] = system: TDF; assay: as above
Summary of the method: as §1

[3] = system: TDF; assay: H1.0 immunofluorescence intensity relative to DMSO (% of DMSO); higher = stronger H1.0 induction, active = 120 or more
Summary of the method: as §1

[4] = system: HCC1569; assay: H1.0 immunofluorescence intensity relative to DMSO (% of DMSO); higher = stronger H1.0 induction, active = 140 or more
Summary of the method: as §1
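Wherever H1.0 immunofluorescence intensity relative to DMSO is given: TDF is a line of transformed human dermal fibroblasts of mesenchymal origin.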
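Wherever cell number relative to DMSO is given: TDF denotes transformed human dermal fibroblasts of mesenchymal origin.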

Structure (SMILES)	cell number [1]	cell number [2]	H1.0 immunofluorescence intensity [3]	H1.0 immunofluorescence intensity [4]
CC1CCC2N(C1)CC1C3CC4C(CC(=O)C5CC(O)CCC54C)C3CCC1C2(C)O (centres undefined) [Imperialine]	102	88.5	97.1 (inactive)	92.1 (inactive)
CCCCCCCCCCCCCC(=O)OC1C(C)C2(O)C(C=C(CO)CC3(O)C(=O)C(C)=CC32)C2C(C)(C)C12OC(C)=O (centres undefined) [Phorbol 12-myristate 13-acetate]	99 ± 4.3	74.6 ± 8.8	125 (active)	125 (inactive)
CC(=O)C1CCC2C3CCC4CC(O)CCC4(C)C3C(=O)CC12C (stereo not drawn) [5alpha-Pregnan-3alpha-ol-11,20-dione]	107	108	94.1 (inactive)	98.7 (inactive)
c1cncc(C2CCCCN2)c1 (racemic)	102	110	96 (inactive)	84.1 (inactive)
NC(C(=O)O)c1cc(=O)[nH]o1 (racemic)	104	103	92.2 (inactive)	92.6 (inactive)
Cl.NC(=O)c1ccc(OCC(O)CN2CC=C(c3ccc(F)cc3)CC2)cc1 (centres undefined)	105	107	96.4 (inactive)	106 (inactive)
Br.CCC1CN2CCc3cc(OC)c(OC)cc3C2CC1CC1NCCc2cc(O)c(OC)cc21 (centres undefined)	59.6	21.4	135 (active)	104 (inactive)
CC12CCC(O)CC1CCC1C2CCC2(C)C(c3ccc(=O)oc3)CCC12O (centres undefined) [Bufalin]	52.7	45	114 (inactive)	107 (inactive)
NC(=O)CI [Iodoacetamide]	47.9	33.8	134 (active)	170 (active)
O=C(Oc1ccc([N+](=O)[O-])cc1)N1CCN(Cc2cccc(Oc3ccccc3)c2)CC1 [4-nitrophenyl 4-(3-phenoxybenzyl)-1-piperazinecarboxylate]	97.4	104	101 (inactive)	105 (inactive)
O.O=P1(N(CCCl)CCCl)NCCCO1 (centres undefined) [Cyclophosphamide monohydrate]	79.6	61.2	116 (inactive)	103 (inactive)
CC(=O)NCCc1c[nH]c2ccccc12 [N-Acetyltryptamine]	101	97.5	104 (inactive)	94.1 (inactive)
COC(=O)N1CCN(C(=O)Cc2ccc(Cl)c(Cl)c2)C(CN2CCCC2)C1.O=C(O)C=CC(=O)O (centres undefined)	100	102	97.7 (inactive)	95.7 (inactive)
CC12CCC3C(CC=C4CC(O)CCC43C)C1CCC2=O (centres undefined) [Dehydroepiandrosterone]	105	107	99.7 (inactive)	93.6 (inactive)
CC(N)Cc1cnc[nH]1.Cl.Cl (stereo not drawn) [Histamine, R(-)-alpha-methyl-, dihydrochloride]	97.4	102	95.5 (inactive)	93.1 (inactive)
C/C(Nc1ccccc1)=C1\C(=O)NC(Cc2ccccc2)C1=O (centres undefined) [(3E)-3-(1-anilinoethylidene)-5-benzyl-2,4-pyrrolidinedione]	60.4	7.27	193 (active)	148 (active)
COc1cc(=O)oc(C=CC=CC=CC(C)=CC2(C)OC(C)C(C)(O)C2O)c1C (centres undefined) [Citreoviridin]	36.3	38.6	123 (active)	77.4 (inactive)
CCCCCC(C=CC=CCCCCCCCCCC(=O)O)OO (centres undefined)	111	92.8	94.4 (inactive)	103 (inactive)
NC(Cc1ccc(N(CCCl)CCCl)cc1)C(=O)O (centres undefined) [Melphalan]	86.3 ± 3.1	69.2 ± 5.8	104 (inactive)	96.1 (inactive)
Cc1c(C(C)C2NCC(C)CC2O)ccc2c1CC1C2CC=C2CC(O)CCC21C (centres undefined) [Veratramine]	96.7	88.6	104 (inactive)	90.2 (inactive)
CC(C(O)CCC(C)(C)O)C1CCC2(O)C3=CC(=O)C4CC(O)C(O)CC4(C)C3CCC12C (centres undefined) [Ecdysone]	103	112	90.8 (inactive)	88.8 (inactive)
CCCCCC=CCC=CCC=CCC=CCCCC(=O)NCC(=O)O [N-Arachidonylglycine]	108	98.1	95.7 (inactive)	95.8 (inactive)
Ic1ccccc1CNC1C2CCN(CC2)C1C(c1ccccc1)c1ccccc1.O=C(O)C(=O)O [L-703,606 oxalate]	85.3	91.8	114 (inactive)	128 (inactive)
COc1cc(C(O)CN)ccc1O.Cl (racemic)	102	111	92.5 (inactive)	94.7 (inactive)
CC(C)=CCCC1(C)C=Cc2c(O)c3c(c(CC=C(C)C)c2O1)OC12C(=CC4CC1C(C)(C)OC2(CC=C(C)C(=O)O)C4=O)C3=O (centres undefined) [Gambogic acid]	14.1	10.6	148 (active)	58.8 (inactive)
CNC(=O)Oc1ccc2c(c1)C1(C)CCN(C)C1N2C (centres undefined) [Physostigmine]	104	104	102 (inactive)	94.1 (inactive)

Structure (SMILES)	cell number [1]	cell number [2]	H1.0 immunofluorescence intensity [3]	H1.0 immunofluorescence intensity [4]
CC(N)c1cccc(Cl)c1Cl.Cl (racemic)	100	94.2	102 (inactive)	101 (inactive)
CN1C2CC(OC(=O)C(CO)c3ccccc3)CC1C1OC12 (centres undefined) [Scopolamine]	102	105	94.4 (inactive)	96.7 (inactive)
CS(=O)CCCCN=C=S (centres undefined) [1-isothiocyanato-4-(methylsulfinyl)butane]	99.7	94.9	93.7 (inactive)	89.6 (inactive)
CCCCCCCCCCCCCCCCOCC(COP(=O)([O-])OCC[N+](C)(C)C)OC(C)=O (stereo not drawn) [Enantio-PAF C16]	100	106	93.7 (inactive)	94 (inactive)
CCCC[N+]1(C)C2CC(OC(=O)C(CO)c3ccccc3)CC1C1OC12.[Br-] (centres undefined) [Scopolamine N-butylbromide]	99.1	111	93.6 (inactive)	88.1 (inactive)
CCN1CC2(C)CCC(OC)C34C2C(OC(C)=O)C2(OCOC25CC(OC)C2CC3(O)C5C2OC)C14 (centres undefined) [Deltaline]	105	104	98.2 (inactive)	96.9 (inactive)
Br.CCCN(CCC)CCc1ccc(O)c(O)c1 [Dipropyldopamine hydrobromide]	97.9	104	90.8 (inactive)	100 (inactive)
Br.COC(=O)C1=CCCN(C)C1 [Arecoline hydrobromide]	101	102	93.3 (inactive)	86.6 (inactive)
NC1CC1c1ccccc1 (centres undefined) [Tranylcypromine]	102	117	109 (inactive)	96 (inactive)
COC1C(O)C(C)OC(OC2C(Oc3cccc4c(O)c5c(=O)oc6ccc(C)c7c(=O)oc(c34)c5c67)OC(C)C(O)C2O)C1O (centres undefined) [Chartreusin]	105	99.3	100 (inactive)	108 (inactive)
CCCN(CCC)C1CCc2c(F)ccc(O)c2C1.Cl (stereo not drawn) [R(+)-UH-301 hydrochloride]	103	109	89.2 (inactive)	101 (inactive)
CCN(CC)C(=O)NC1C=C2c3cccc4[nH]cc(c34)CC2N(C)C1 (stereo not drawn) [S-(-)-Lisuride]	101	105	95.5 (inactive)	93.6 (inactive)
CC(C)(C)NCC(O)c1ccccc1Cl (centres undefined) [Tulobuterol]	111	101	90.7 (inactive)	114 (inactive)
Cc1cc2c(C(C)C)c(O)c(O)c(C=O)c2c(O)c1-c1c(C)cc2c(C(C)C)c(O)c(O)c(C=O)c2c1O [Gossypol]	80.6 ± 22	99.6 ± 5.5	92.2 (inactive)	103 (inactive)
Cc1cc(C2CCCN2C)on1 (centres undefined)	102	102	90.2 (inactive)	88.1 (inactive)
Cl.Cl.Fc1ccc(C(OCCN2CCN(CCCc3ccccc3)CC2)c2ccc(F)cc2)cc1	81	69.8	96.7 (inactive)	124 (inactive)
CN(C)Cc1c[nH]c2ccccc12 [Gramine]	96.9	99.3	94.1 (inactive)	83 (inactive)
CCN1CC2(COC)CCC(OC)C34C5CC6C(OC)CC7(OCOC7(C(O)C23)C14)C5C6OC (centres undefined) [Delcorine]	103	105	99 (inactive)	94.3 (inactive)
CC=C1CN2CCC34C(=C(CC=O)C1CC23)Nc1ccccc14 (centres undefined) [Norfluorocurarine]	100	104	97.8 (inactive)	96.3 (inactive)
Cl.NCCc1c[nH]c2ccc(O)cc12 [Serotonin hydrochloride]	102	118	90.1 (inactive)	92.2 (inactive)
CC(C)C1(NC(=O)C2CC3c4cccc5[nH]cc(c45)CC3N(C)C2)OC2(O)C3CCCN3C(=O)C(Cc3ccccc3)N2C1=O.CS(=O)(=O)O (centres undefined) [Dihydroergocristine mesylate]	100	110	91.4 (inactive)	88.3 (inactive)
CC(C)(O)C1C2OC(=O)C1C1(O)CC3OC34C(=O)OC2C14C (centres undefined) [Picrotonin]	99.4	100	97.2 (inactive)	82.5 (inactive)
CCCN1CCOC2c3cc(O)ccc3OCC21.Cl (stereo not drawn) [S(+)-PD 128,907 hydrochloride]	103	104	93.3 (inactive)	100 (inactive)
CCC12C=CCN3CCC4(c5ccc(OC)cc5N(C)C4C(O)(C(=O)OC)C1OC(C)=O)C32 (centres undefined) [Vindoline]	102	91.6	91.7 (inactive)	90.1 (inactive)
CNC(=O)Oc1ccc2c(c1)C1(C)CCN(C)C1N2C.CNC(=O)Oc1ccc2c(c1)C1(C)CCN(C)C1N2C.O=S(=O)(O)O (centres undefined) [Physostigmine sulfate]	97.1	102	90.4 (inactive)	106 (inactive)
